Measurements published in PubChem BioAssay AID1135 (Sanford-Burnham Center for Chemical Genomics, 2008).
Out of some 200,000 compounds screened, about 65 (0.03%) were called active. This is one part of a sample in which actives are shown more often than they occur.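 Rule for the calls: active = over 50% inhibition of tissue-nonspecific alkaline phosphatase at 20 µM in the single-dose screen; inactive = the rest.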

What follows are compounds tested against Alkaline phosphatase, tissue-nonspecific isozyme (Homo sapiens) (UniProt P05186) (assay: blockers of alkaline phosphatase TNAP activity – biochemical, luminescent, high phosphate acceptor level, uHTS, primary screen (AID 1135;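 note: plate controls were DMSO wells for no effect and EDTA-quenched wells as full inhibition for full effect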)). Settings: purified TNAP, CDP-star luminescence, 1 M DEA; at 20 µM; stronger effect = higher value.
Chain of Alkaline phosphatase, tissue-nonspecific isozyme (Homo sapiens) (P05186 whole entry, looked up): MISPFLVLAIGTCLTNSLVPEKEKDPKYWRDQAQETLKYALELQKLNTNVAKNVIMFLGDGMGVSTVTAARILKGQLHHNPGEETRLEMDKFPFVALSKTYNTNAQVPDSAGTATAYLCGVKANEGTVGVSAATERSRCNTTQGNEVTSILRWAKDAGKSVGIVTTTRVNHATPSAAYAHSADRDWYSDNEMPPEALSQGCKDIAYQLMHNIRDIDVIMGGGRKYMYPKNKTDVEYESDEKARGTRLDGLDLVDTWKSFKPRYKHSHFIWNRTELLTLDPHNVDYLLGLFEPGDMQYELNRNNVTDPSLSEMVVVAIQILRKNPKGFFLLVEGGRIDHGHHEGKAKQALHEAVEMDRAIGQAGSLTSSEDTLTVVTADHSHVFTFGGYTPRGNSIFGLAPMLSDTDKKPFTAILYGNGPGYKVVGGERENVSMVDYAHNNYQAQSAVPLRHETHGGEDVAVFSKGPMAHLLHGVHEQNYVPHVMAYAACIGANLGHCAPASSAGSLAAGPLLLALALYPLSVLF

| Structure (SMILES) | inhibition |
| --- | --- |
| CC(=O)c1cnc(SCC(=O)O)nc1C | -1.6% (inactive) |
| CCS(=O)(=O)C1=NSC2=NC(=O)/C(=C\c3cc(C)n(-c4cccc(OC)c4)c3C)C(=N)N21 | 1.7% (inactive) |
| O=C(NNC1CC(=O)N(c2cccc(Cl)c2)C1=O)c1cccnc1 (stereo not drawn) | -3.4% (inactive) |
| O=C(Nc1ccc2c(c1)OCO2)c1sc2cc(Cl)ccc2c1Cl | 0.3% (inactive) |
| CC(=O)Nc1ccc(NC(=O)C(C)OC(=O)c2ccccc2C(=O)c2ccc(Cl)c([N+](=O)[O-])c2)cc1 (stereo not drawn) | 0.3% (inactive) |
| Cc1cccc(C2=N/C(=C/c3cccs3)C(=O)O2)c1 | -2.6% (inactive) |
| CCn1c(C(C)NC(=O)c2ccc(C)cc2)n[nH]c1=S (stereo not drawn) | -0.4% (inactive) |
| O=C(NNc1cc(Cl)ccc1Cl)c1cccnc1Cl | -3.3% (inactive) |
| N#Cc1c(NC(=O)CCCl)sc2c1CCCCC2 | 0.1% (inactive) |
| O=C1OC(OC(=O)c2ccccc2Br)C(N2CCOCC2)=C1Cl (stereo not drawn) | 4.1% (inactive) |
| COc1ccc(OC)c(S(=O)(=O)Nc2cccc(-c3ccc4nncn4n3)c2)c1 | -3.7% (inactive) |
| O=C(NNc1c2ccccc2nc2ccccc12)c1cc2ccccc2cc1O | 26.1% (inactive) |
| CCN1CCN(c2cc3nc(C)n(Cc4ccccc4)c(=O)c3cc2NC(=O)c2ccccc2F)CC1 | -2.8% (inactive) |
| O=[N+]([O-])c1ccc(N/N=C2/CCCCC2c2ccccn2)c([N+](=O)[O-])c1 (stereo not drawn) | 4% (inactive) |
| O=C(CCCCCNC(=O)c1ccccc1)N/N=C/c1ccccc1 | -6.8% (inactive) |
| COc1ccc(/C=C/C(=O)c2cc(Br)ccc(=O)c2O)cc1 | 12.7% (inactive) |
| COc1cccc(C(=O)Oc2cc(C)[nH]c(=O)c2[N+](=O)[O-])c1 | -4.1% (inactive) |
| C/C(=N\NC(=S)NC(C)C)c1ccc(C(C)(C)C)cc1 | 0.4% (inactive) |
| OCCC1CN(Cc2cccc(OC3CCCC3)c2)CCN1Cc1ccsc1 (stereo not drawn) | -1.7% (inactive) |
| CC(=O)Nc1sc2c(c1C(c1cccc(F)c1)N1CCN(CCO)CC1)CCCC2 (stereo not drawn) | -3.5% (inactive) |
| Cc1ccc(-c2nc(-c3cccnc3)sc2CC(=O)Nc2ccc(C)c(Cl)c2)cc1 | -1.4% (inactive) |
| COc1ccc(F)cc1C(=O)C1CCCN(C(=O)CCc2ccccn2)C1 (stereo not drawn) | 0.9% (inactive) |

| Structure (SMILES) | inhibition |
| --- | --- |
| NNC(=O)COc1ccc(C2SCCS2)cc1 | -6.7% (inactive) |
| O=C(Nc1ccc(N2CCN(C(=O)c3cccs3)CC2)cc1)c1cccnc1Cl | -2.2% (inactive) |
| CCCC(=O)NC(=S)Nc1ccc(CN2CCOCC2)cc1 | -4.1% (inactive) |
| NS(=O)(=O)c1ccc(CCNC(=O)c2ccc(Cl)cc2[N+](=O)[O-])cc1 | 5.9% (inactive) |
| COc1cccc(OC)c1C(=O)OCC(=O)/C(C#N)=C(\C)N | 0.2% (inactive) |
| COc1ccc(NS(=O)(=O)c2cc(NC(=O)C3CCCCC3)ccc2N2CCOCC2)cc1 | 0.1% (inactive) |
| CCC(C)NC(=O)c1nn(C)c(=O)c2ccccc12 (stereo not drawn) | -4.5% (inactive) |
| COc1ccc(OC)c(S(=O)(=O)NCCC(C)C)c1 | -7.1% (inactive) |
| CC(C)c1nc2sc3c(c2c(=O)n1N)CC(C)(C)OC3 | -1.5% (inactive) |
| O=C(Nc1cccc(Cl)c1)c1cc([N+](=O)[O-])ccc1N1CCN(CCO)CC1 | 2.5% (inactive) |
| COc1ccc(N2C(=O)CC(Sc3n[nH]c(-c4ccc(C)cc4)n3)C2=O)cc1 (stereo not drawn) | -5.7% (inactive) |
| Cc1c(NC(=S)Nc2ccccc2)c(=O)n(-c2ccccc2)n1C | 4.8% (inactive) |
| COc1ccc(CCNC2=C(Cl)C(=O)N(Cc3ccccc3)C2=O)cc1OC | 0.7% (inactive) |
| CCOC(=O)/C(=N\Nc1cc(Cl)ccc1Cl)N1CCN(C)CC1 | 3.4% (inactive) |
| Cc1ccc(NC(=O)CSCC(=O)NC2CCCCC2)cc1 | -0.6% (inactive) |
| Cc1nc(CC(=O)NNS(=O)(=O)c2ccc(F)c(Cl)c2)cs1 | -6.6% (inactive) |
| Cc1cc(C(=O)COC(=O)CNC(=O)c2ccc(F)cc2)c(C)n1Cc1ccco1 | 1.3% (inactive) |
| CCN(CC)CCN(C(=O)c1ccc(N2C(=O)CCC2=O)cc1)c1nc2cc3c(cc2s1)OCO3 | -2.1% (inactive) |
| COC(=O)C(C(=O)Nc1cccc(Cl)c1C)C1CCCC1 (stereo not drawn) | -6.6% (inactive) |
| COCCN(CCOC)S(=O)(=O)c1ccc(/C(O)=C(\C#N)c2nc3ccccc3[nH]2)cc1 | -5.5% (inactive) |
| O=C(Oc1c(-c2ccco2)oc2ccccc2c1=O)c1cccnc1 | -3.4% (inactive) |
| Cc1nc2ccccc2nc(C)c1=NOCc1ccc(Cl)cc1Cl | -3.2% (inactive) |

| Structure (SMILES) | inhibition |
| --- | --- |
| CCOc1ccc(C(=O)NC(=S)Nc2ccc(N3CCOCC3)c(Cl)c2)cc1[N+](=O)[O-] | 1.7% (inactive) |
| O=C(N/N=C/c1ccc([N+](=O)[O-])cc1)C(=O)N1CCCC1 | 1.8% (inactive) |
| Oc1ccc(/C=N/N(Cc2ccccc2)c2ccccc2)cc1 | -6.2% (inactive) |
| CN(C)c1ccc(/C=N/Nc2cc(N3CCOCC3)nc(N3CCOCC3)n2)cc1 | -5.4% (inactive) |
| Cc1ccc(/C(N)=N/OC(=O)COc2ccc(Cl)c(C)c2)cc1 | -6.6% (inactive) |
| CN1CCN(C(=O)N2c3ccccc3CCc3ccccc32)CC1 | -5.7% (inactive) |
| CCOc1ccc(NS(=O)(=O)c2cc(C)c(C)cc2C)cc1 | -1.7% (inactive) |
| COc1cccc(N(Cc2nnc3n2CCCCC3)C(=O)Nc2ccccc2F)c1 | -2.9% (inactive) |
| CCOc1ccc(C(c2c(C)[nH][nH]c2=O)c2c(C)[nH][nH]c2=O)cc1OCC | 71.4% (active) |
| O=C(O)c1ccc(NS(=O)(=O)c2ccc3c(c2)C(=O)c2cc(S(=O)(=O)Nc4ccc(C(=O)O)cc4)ccc2-3)cc1 | 2.8% (inactive) |
| CN1CCN(C(=O)/C(=C\c2ccc3c(c2)OCO3)NC(=O)c2cccs2)CC1 | -3.5% (inactive) |
| O=C(Nc1ccccc1C(=O)N1CCOCC1)c1ccc(Cl)cc1 | -6.3% (inactive) |
| COc1ccc(NC(=S)NCCN2CCC(C)CC2)cc1 | -0.4% (inactive) |
| COc1ccc(Cl)cc1NC(=O)CN(C)Cc1ccc(OC)c(OC)c1 | 2.3% (inactive) |
| C/C(=N/NC(=O)CSc1ccccn1)c1ccc([N+](=O)[O-])cc1 | -4.8% (inactive) |
| CC/C(O)=C1\C(=O)CC(C)(C)CC1=NCCc1nc2ccccc2[nH]1 | -0.3% (inactive) |
| Cc1ccc(C)c(-n2nnnc2SCC(=O)c2c(N)n(C)c(=O)n(C)c2=O)c1 | -2.7% (inactive) |
| COc1cc2sc(C)nc2cc1C | -3.9% (inactive) |
| C/C(=N\N=C(N)N)c1ccc(Cl)cc1 | -5.8% (inactive) |
| CN(CCOc1ccc(Br)cc1)CC(=O)Nc1cccc(S(=O)(=O)NC2=NCCC2)c1 | -4.6% (inactive) |
| CCOn1c(=O)c(=O)n(O)c2ccccc21 | -6.3% (inactive) |
| CCOc1ccc(NC(=O)CSc2ncnc3c2sc2ccccc23)cc1 | -1.9% (inactive) |

| Structure (SMILES) | inhibition |
| --- | --- |
| Cc1cccc(C(=O)OCC(=O)Nc2sc3c(c2C#N)CCC3)c1 | 5.2% (inactive) |
| COc1ccc(Cl)cc1N(CC(=O)N1CCCCC1)S(C)(=O)=O | -2.8% (inactive) |
| O=C(COc1ccccc1)Nc1ccc(N2CCN(C(=O)c3cccs3)CC2)cc1 | -2.1% (inactive) |
| CCNC(=O)CC1C(=O)N(c2ccc(F)cc2)C(=O)N1CCc1sccc1C (stereo not drawn) | 3.2% (inactive) |
| CC(C)Oc1ccc(Cc2n[nH]c(=S)n2Cc2ccccc2)cc1Cl | -3.4% (inactive) |
| COc1ccc(C)cc1NC(=O)C(Sc1ccccc1)c1ccccc1 (stereo not drawn) | -3% (inactive) |
| COCCn1c(SCC(=O)Nc2ccc3c(c2)CCC3)nc2ccccc2c1=O | -1.3% (inactive) |
| NS(=O)(=O)c1ccc(NC(=O)/C=C/c2ccccc2Cl)cc1 | 6.2% (inactive) |
| CCCn1nc(C(=O)Nc2ccc3nc(C)sc3c2)c2ccccc2c1=O | 0% (inactive) |
| CCCCNC(=O)C1CCC(CNS(=O)(=O)c2ccc(NC(C)=O)cc2)CC1 (stereo not drawn) | -2.5% (inactive) |
| COc1cc(C(=O)Nc2cc(C(F)(F)F)ccc2-n2cncn2)cc(OC)c1OC | -1.7% (inactive) |
| Cc1cc(-c2n[nH]c(=S)n2-c2ccc(C)c(C)c2)no1 | -3% (inactive) |
| CCn1c(SCC(=O)Nc2nc(C)cs2)nnc1C(C)NC(=O)c1ccccc1 (stereo not drawn) | -5.3% (inactive) |
| C=CCn1c(SCCOc2ccc(OC)cc2)nnc1C(NC(=O)c1ccc(OC)cc1)C(C)C (stereo not drawn) | -3.4% (inactive) |
| O=C(/C=C/c1ccc(F)cc1)NC(=S)NNC(=O)c1cccnc1 | -2.2% (inactive) |
| COc1ccc(C2CC(c3ccccc3)=NN2C(=O)c2ccc(Cl)c([N+](=O)[O-])c2)cc1 (stereo not drawn) | 0.4% (inactive) |
| Cc1ccccc1CSCCNC(=O)c1ccc(N(C)S(=O)(=O)c2ccccc2)cc1 | -8.8% (inactive) |
| CC(C)(C)n1nc2c(c1NC(=O)c1cc3ccccc3o1)CSC2 | -7.4% (inactive) |
| O=c1oc(/C=C/c2ccccc2)nc2ccccc12 | 0% (inactive) |
| O=C(COc1cc(Cl)c(Cl)cc1Cl)NC(=O)NC1CCCC1 | 0.7% (inactive) |
| C[C@@H](O)c1nc2ccccc2n1N | -1.1% (inactive) |
| CC1=C[C@H]2Cc3cc(C)cc(C)c3S(=O)(=O)[C@@H]2C=C1 | 1.3% (inactive) |

| Structure (SMILES) | inhibition |
| --- | --- |
| O=C(O)c1ccc(N/N=C/c2ccc3ncccc3c2)cc1 | 0.7% (inactive) |
| CCC(C)(C)NC(=O)CN(C(=O)CCC(=O)Nc1cc(C)ccn1)c1ccc2c(c1)OCCO2 | -6% (inactive) |
| S=C(NCCc1ccccc1)NCC1CCCO1 (stereo not drawn) | -0.7% (inactive) |
| Cc1ccc(C)c(NS(=O)(=O)c2ccc(OCC(=O)NCc3cccnc3)cc2)c1 | 3.1% (inactive) |
| O=C(CN1C(=O)/C(=C/c2ccccc2F)Sc2ccccc21)NCc1cccnc1 | -4.7% (inactive) |
| O=C(NCc1ccncc1)NC12CC3CC(CC(C3)C1)C2 | 2.3% (inactive) |
| C(=N\N1CCN(c2ccccn2)CC1)/C1=C(N2CCOCC2)C(=C/c2ccccc2)/CC1 | -0.3% (inactive) |
| CC1(C)CC(=O)CC2(C1)NCC(c1ccccc1Cl)c1c2[nH]c2ccccc12 (stereo not drawn) | -3.4% (inactive) |
| CC(C)(C)C(=O)N1CCC[C@@]1(CO)C(=O)O | 1.3% (inactive) |
| Cc1ccsc1C1C(C#N)=C(N)OC2=C1C(=O)CC(C)C2 (stereo not drawn) | -0.4% (inactive) |
| CC(=O)c1sc(N/N=C/c2ccc(C(C)C)cc2)nc1C | 13.5% (inactive) |
| Cc1ccc(S(=O)(=O)N(C)C)cc1NC(=O)COC(=O)C1COc2ccccc2O1 (stereo not drawn) | -3.2% (inactive) |
| COc1ccc(NC(=O)CN(Cc2ccccc2)S(C)(=O)=O)cc1OC | -3.6% (inactive) |
| CCOCCCNC(=O)C(NC(=O)Cc1c[nH]c2ccccc12)c1ccc(OC)cc1 (stereo not drawn) | 2.4% (inactive) |
| Cc1ccccc1C1=NC(C(F)(F)F)(C(F)(F)F)c2c(n(-c3ccc(F)cc3)c(=O)[nH]c2=O)N1 | -3.5% (inactive) |
| CC/C(Cc1ccccc1)=N/NC(=O)CCn1nnc2ccccc21 | -4.6% (inactive) |
| COc1ccc(CCNC(=O)CSc2nc3[nH]ncc3c(=O)n2-c2cccc(C(F)(F)F)c2)cc1OC | 2.6% (inactive) |
| O=C(/C=C/c1ccccc1Cl)Nc1ccc(S(=O)(=O)Nc2ncccn2)cc1 | -0.8% (inactive) |
| COc1cccc(CN(C)CC(=O)NCc2ccccc2Cl)c1OC | 1.3% (inactive) |
| CC(=O)c1c(C)[nH]c(C(=O)OCC(=O)Nc2sc3c(c2C#N)CCCC3)c1C | 50.6% (active) |
